Source: PubChem BioAssay AID652042 (Broad Institute, 2013)
In all, about 1,100 compounds went through this assay and about 350 (32%) were called active. The list is a sample of the results. Entries with a potency or affinity are not part of this list. Values without a mark were called inactive. The rule behind the calls is not given here.

experiment: viability loss in CEM21 cells – cell-based, CellTiter-Glo luminescence, cherry-picked, cytotoxicity control for viral fusion inhibitor project, dose response (AID 652042); settings: CellTiter-Glo ATP luminescence, 24 h; series mostly up to 35 µM; activity change, negative = cytotoxicity: at the top concentration

Question: With `Cc1cccc(NC(=O)C2CCN(S(=O)(=O)c3ccc4c(c3)OCCCO4)CC2)n1` as the molecule, how does the “activity change, negative = cytotoxicity” value read?
Answer: Its value is -10.3%.

Question: With `Cc1ccc(Cn2nnnc2CN2CCC(c3nc4ccc(Cl)cc4[nH]3)CC2)cc1` as the molecule, how does the “activity change, negative = cytotoxicity” value read?
Answer: The value was -15.9%.

Question: With `COc1ccc(CN2CCC(C)(Oc3ccc4c(c3)OCO4)C2)c2ccccc12` (stereo not given) as the molecule, how does the “activity change, negative = cytotoxicity” value read?
Answer: The value was -16.4%.

Question: Which “activity change, negative = cytotoxicity” value does the source give for `CCN(C[C@H]1N[C@@](CC)(C(=O)OC)[C@H]2C(=O)N(Cc3ccccc3)C(=O)[C@@H]12)C(=O)Nc1ccc(OC)cc1` here?
Answer: The value was 2%.

Question: Which “activity change, negative = cytotoxicity” value does the source give for `COC(=O)[C@@]1(C)[C@H]2C(=O)N(Cc3ccccc3)C(=O)[C@H]2[C@H]2CN=C(SCc3ccc(Cl)cc3)N21` here?
Answer: The value was -14.2%.

Question: For `CCN1C(=O)[C@H]2[C@@H](c3ccc(C)cc3)N3C(=O)N(c4cccc(Cl)c4)C(=O)[C@@]3(CC)[C@H]2C1=O`, which “activity change, negative = cytotoxicity” value is on record?
Answer: Its value is 4.5%.

Question: Which “activity change, negative = cytotoxicity” value does the source give for `CS(=O)(=O)N(Cc1ccc(Cl)cc1)c1ccc(C(=O)NCCSc2ccccn2)cc1` here?
Answer: The value was -17.6%.

Question: With `CC(=O)c1c(C)[nH]c(C(=O)OCCCCN2C(=O)c3ccccc3C2=O)c1C` as the molecule, how does the “activity change, negative = cytotoxicity” value read?
Answer: The value was -19.4%.

Question: With `COCC(=O)N1C[C@@H](C)[C@H](OC)CN(C)C(=O)c2ccc(NC(=O)c3ccc(OC)cc3)cc2OC[C@@H]1C` as the molecule, how does the “activity change, negative = cytotoxicity” value read?
Answer: Its value is -0.433%.

Question: With `CO[C@H]1CN(C)C(=O)c2ccc(NC(=O)Nc3cccc(F)c3)cc2OC[C@@H](C)N(C(C)=O)C[C@H]1C` as the molecule, how does the “activity change, negative = cytotoxicity” value read?
Answer: The value was 3.06%.

Question: Which “activity change, negative = cytotoxicity” value does the source give for `CCC(=O)Nc1ccc2c(c1)C(=O)N(C)C[C@@H](OC)[C@H](C)CN(C(=O)CC)[C@@H](C)CO2` here?
Answer: Its value is -0.847%.

Question: With `CO[C@H]1CN(C)C(=O)c2ccc(NC(=O)C3CC3)cc2OC[C@@H](C)N(C(C)=O)C[C@@H]1C` as the molecule, how does the “activity change, negative = cytotoxicity” value read?
Answer: Its value is 0.552%.

Question: For `CCCC(=O)Nc1ccc2c(c1)OC[C@H](C)N(C(=O)CN(C)C)C[C@@H](C)[C@H](OC)CN(C)C2=O`, which “activity change, negative = cytotoxicity” value is on record?
Answer: The value was 1.57%.

Question: With `CO[C@H]1CN(C)C(=O)c2cc(NC(=O)C3CCOCC3)ccc2OC[C@H](C)N(Cc2nccs2)C[C@H]1C` as the molecule, how does the “activity change, negative = cytotoxicity” value read?
Answer: The value was -7.3%.

Question: Which “activity change, negative = cytotoxicity” value does the source give for `CCN(CC)S(=O)(=O)c1ccc(N2CCCC2)c(NC(=O)Cc2cc(OC)c(OC)c(OC)c2)c1` here?
Answer: Its value is -0.756%.

Question: Which “activity change, negative = cytotoxicity” value does the source give for `O=C(c1cccc(S(=O)(=O)N2CCN(c3ccccc3)CC2)c1)N1CCCC(C(F)(F)F)C1` (stereo not given) here?
Answer: The value was -13.9%.

Question: With `O=C1CCCCC1Sc1nnc(-c2ccc3c(c2)OCO3)o1` (stereo not given) as the molecule, how does the “activity change, negative = cytotoxicity” value read?
Answer: Its value is -4.91%.

Question: For `O=C(CN1C(=O)c2ccccc2S1(=O)=O)c1ccc2c(c1)OCCO2`, which “activity change, negative = cytotoxicity” value is on record?
Answer: The value was -3.96%.

Question: With `Cc1ccccc1S(=O)(=O)NC(=O)C1(C)CCN1C(=O)CCc1ccc(Cl)cc1Cl` (stereo not given) as the molecule, how does the “activity change, negative = cytotoxicity” value read?
Answer: The value was -0.499%.

Question: With `COc1ccc([C@@H]2[C@@H]3C(=O)N(C(C)(C)C)C(=O)[C@@H]3[C@]3(CC(C)C)C(=O)N(c4cccc(F)c4)C(=O)N23)cc1` as the molecule, how does the “activity change, negative = cytotoxicity” value read?
Answer: The value was -0.051%.

Question: With `COc1ccc(-c2cc(C(=O)NNC(=S)NC(=O)c3c(-c4ccccc4)noc3C)[nH]n2)cc1` as the molecule, how does the “activity change, negative = cytotoxicity” value read?
Answer: Its value is -18.7%.

Question: With `Cc1onc(-c2ccccc2)c1C(=O)Nc1ccc(Br)cc1Cl` as the molecule, how does the “activity change, negative = cytotoxicity” value read?
Answer: The value was -6.29%.

Question: For `CC1(Cc2ccc(Cl)cc2)C(=O)Nc2ccc(S(=O)(=O)NC3CCCCC3)cc21` (stereo not given), which “activity change, negative = cytotoxicity” value is on record?
Answer: The value was -16.2%.

Question: With `O=C(Nc1cccn(Cc2c(Cl)cccc2Cl)c1=O)c1ccc(Cl)cc1` as the molecule, how does the “activity change, negative = cytotoxicity” value read?
Answer: Its value is -22.3%.

Question: For `CCCCOc1ccc(S(=O)(=O)Nc2cccnc2)cc1`, which “activity change, negative = cytotoxicity” value is on record?
Answer: Its value is -6.62%.

Question: For `CCCNC(=O)C[C@@H]1C[C@H]2c3cc(NC(=O)Cc4ccncc4)ccc3O[C@H]2[C@H](CO)O1`, which “activity change, negative = cytotoxicity” value is on record?
Answer: Its value is 0.915%.

Question: For `CC1CCN(S(=O)(=O)c2cc(C(=O)N3CCN(c4ccccc4)CC3)ccc2Br)CC1`, which “activity change, negative = cytotoxicity” value is on record?
Answer: The value was -29.4%.

Question: With `COc1ccccc1S(=O)(=O)N[C@H]1CC[C@H](CC(=O)N2CCN(C)CC2)O[C@H]1CO` as the molecule, how does the “activity change, negative = cytotoxicity” value read?
Answer: The value was -2.4%.

Question: With `Cc1ccc(C2CC(=O)c3cnc(N4CCc5ccccc5C4)nc3C2)cc1` (stereo not given) as the molecule, how does the “activity change, negative = cytotoxicity” value read?
Answer: Its value is 0.412%.

Question: For `CN(C)Cc1cn(CC[C@@H]2CC[C@H](N)[C@H](CO)O2)nn1`, which “activity change, negative = cytotoxicity” value is on record?
Answer: The value was -1.13%.

Question: For `O=C(Cc1ccncc1)N[C@H]1CC[C@@H](CCn2cc(-c3ccccc3F)nn2)O[C@@H]1CO`, which “activity change, negative = cytotoxicity” value is on record?
Answer: Its value is 1.85%.

Question: For `CC[C@@]12C(=O)N(c3ccccc3)C(=O)N1[C@H](c1cccc(C)c1)[C@@H]1C(=O)N(Cc3ccccc3)C(=O)[C@@H]12`, which “activity change, negative = cytotoxicity” value is on record?
Answer: Its value is -8.41%.

Question: With `CC(C)(C)n1nnnc1C(c1cccs1)N(Cc1cccnc1)Cc1ccco1` (stereo not given) as the molecule, how does the “activity change, negative = cytotoxicity” value read?
Answer: The value was -11.5%.

Question: Which “activity change, negative = cytotoxicity” value does the source give for `CC(C)(C)NC(=O)C(c1ccccc1)N(Cc1cccs1)C(=O)c1csnn1` (stereo not given) here?
Answer: The value was 3.62%.

Question: Which “activity change, negative = cytotoxicity” value does the source give for `COc1ccc(N2C(=O)N3[C@H](c4ccc(Cl)cc4)[C@@H]4C(=O)N(C5CCCCC5)C(=O)[C@@H]4[C@]3(C)C2=O)cc1` here?
Answer: The value was -13.4%.

Question: Which “activity change, negative = cytotoxicity” value does the source give for `CCn1ncc(C2=NOC(C(=O)Nc3ccc(C)cc3)C2)c1C` (stereo not given) here?
Answer: The value was 3.78%.

Question: With `c1csc(-c2csc3ncnc(NCCCN4CCOCC4)c23)c1` as the molecule, how does the “activity change, negative = cytotoxicity” value read?
Answer: The value was -3.21%.

Question: Which “activity change, negative = cytotoxicity” value does the source give for `O=C(C[C@@H]1C[C@@H]2c3cc(NC(=O)C4CCC4)ccc3O[C@@H]2[C@@H](CO)O1)NCC(F)(F)F` here?
Answer: Its value is 1.57%.

Question: With `CCNC(=O)C[C@H]1CC[C@@H]2[C@@H](COc3ccc(NC(=O)Cc4cccs4)cc3C(=O)N2C)O1` as the molecule, how does the “activity change, negative = cytotoxicity” value read?
Answer: Its value is -2.64%.

Question: For `CS(=O)(=O)N1CCc2cc(-c3csc(NC(=O)Cc4cccs4)n3)ccc21`, which “activity change, negative = cytotoxicity” value is on record?
Answer: The value was -6.69% [at 16 µM].
